# In the library only some 8% were active in any assay of this set; here they are far more common.
# SARS PLP yeast = qHTS of Yeast-based Assay for SARS-CoV PLP; S. cerevisiae expressing SARS-CoV PLpro, growth rescue; Potency, µM (titrated, usually from 32.9 µM), for the others: at the highest dose activity, positive = growth rescue, usual class: activators; 330,000 compounds, 0.19% hits; AID 485353, 2010; calls by dose curve; further: potency means the concentration at half of the fitted maximal effect; 0% is about no effect; nearly all actives have a fitted effect of over 55% in size
# HCMV antiviral = qHTS Assay for inhibitors of the human cytomegalovirus (HCMV); HFF cells, HCMV-luciferase reporter, 72 h; hits give low values; activity change, negative = inhibition, % at 57.5 µM; 410,000 compounds, 4.5% hits; in the data active means activity change below about -60%; inconclusive means no clear call, values can overlap the other calls; inactive means above about -39%; further: on the % scale 0 is the no-effect control and ±100 the full control effect
#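 Two-dose cell screen: HFF monolayers treated with compounds and infected with luciferase-expressing HCMV at 1 PFU/cell, 72 h at 37C, then lysed for luciferase measurement.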
# HCV inhibitor = qHTS Assay for Inhibitors of Hepatitis C Virus (HCV). Huh7.5.1 HCVcc-Cre infection, luciferase reporter, 44 h. Potency, µM (top dose mostly 41.8 µM), inactives show top-dose activity change, negative = inhibition, hits mostly inhibitors. 340,000 compounds, 3.4% hits; active means well fitted inhibition curve with a large enough effect; inconclusive means small, poorly fitted or top-dose-only effect, or another doubt; inactive means no such curve, though single readings can be large or run the other way; further: potency means the concentration at half of the fitted maximal effect; on the % scale 0 is the no-effect control and ±100 the full control effect
#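 Cells (1,000/well) were plated 4 h before compound, then infected with HCVcc-Cre virus (~0.5 moi). After 44 h further culture, infection was read as luciferase luminescence following a 15 min substrate incubation at room temperature.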
# Marburg entry inh = qHTS for inhibitors of binding or entry into cells for Marburg Virus | Marburg virus pseudotyped entry inhibition, cell reporter | Potency, µM (titrated, usually from 37.8 µM), for the others: at the highest dose activity change, negative = inhibition, usual class: inhibitors | 300,000 compounds, 1.8% hits; calls by dose curve; tested in HEK293 cells; further: potency means the concentration at half of the fitted maximal effect; on the % scale 0 is the no-effect control and ±100 the full control effect
# FMDV antiviral = High Throughput Screening for Foot and Mouth Disease Virus Antivirals; FMDV antiviral cell-based qHTS; Potency, µM (titrated, usually from 57.9 µM), without a hit: top-dose activity change, negative = inhibition, usual class: inhibitors; 410,000 compounds, 1.2% hits; calls by dose curve; tested in HEK293T cells; further: read-out not given here; potency means the concentration at half of the fitted maximal effect; on the % scale 0 is the no-effect control and ±100 the full control effect; nearly all actives have a fitted effect of over 45% in size
# LASV entry inh = qHTS for Inhibitors of binding or entry into cells for Lassa Virus | Lassa virus pseudotype entry inhibition, cell reporter | 300,000 compounds, 1.2% hits | Potency, µM (highest dose often 37.9 µM), for inactives: at the highest dose activity change, negative = inhibition, usual class: inhibitors | AID 540256, 2011; calls by dose curve; tested in HEK293 cells; further: potency means the concentration at half of the fitted maximal effect; on the % scale 0 is the no-effect control and ±100 the full control effect; nearly all actives have a fitted effect of over 50% in size
# Starred values were filed as active, the others as inactive; u = inconclusive; x = no result shown; ! = not confirmed by another sample; [ ] = remark or other dose.
SMILES,SARS PLP yeast,HCMV antiviral,HCV inhibitor,Marburg entry inh,FMDV antiviral,LASV entry inh
Cc1nn(CC(=O)N2CCN(c3cccc(C(F)(F)F)c3)CC2)c(=O)c2cccn12,-1%,-67*!,-28%,u,-21%,-2%[46.1 µM]
CC(=O)c1ccc(NC(=O)COC(=O)c2c3c(nc4ccccc24)/C(=C\c2cccs2)CCC3)cc1,10%,u,u,8.9µM*,u,u
COCCC(=O)N1CCc2ccc(NC(=O)c3ccc(C(F)(F)F)cc3)cc2C1,-4%,-65*,10µM*,x,u,x
Cc1ccc2c(c1)C(c1ccc(F)cc1)N(C(=O)c1cccc(C(F)(F)F)c1)CC(=O)N2 (stereo not drawn),x,-107*,x,u,23%,-26%[46.1 µM]
O=C(Nc1ccc(OC(F)(F)F)cc1)N1CCN(c2ccnc3cc(Cl)ccc23)CC1,-10%,-85*,11µM*,x,u,x
CCc1cc2c(-c3ccccc3)cc(=O)oc2cc1OC(=O)c1cccs1,-10%,u,-8%,-7%,10%,7%
O=C(N/N=C/c1cn(-c2cccs2)nc1-c1ccccc1)c1ccccc1Br,-11%,38,7.1µM*,-28%,17%,-13%
Cc1ccc(CN2CCC(NC(=O)c3ccccc3)CC2)cc1,0%,-15,-25%,u,-10%,-14%[46.1 µM]
NS(=O)(=O)c1ccc(N2N=C(c3ccccc3)CC2c2cccc(F)c2)cc1 (stereo not drawn),-18%,-12,u,u,-16%,u
CCCN1C(=O)CC[C@@H](S(=O)(=O)c2ccccc2)[C@@H]1c1ccccc1,x,-9,x,x,x,x
OCc1nc2ccccc2n1CCCCOc1ccccc1,x,30,-15%,u,4%,-26%[46.1 µM]
Nc1nc(Cl)nc2c1ncn2[C@@H]1O[C@H](COP(=O)(O)OP(=O)(O)OP(=O)(O)O)[C@H](O)[C@H]1O,x,x,x,44%,x,x
CC1Sc2ccc(S(=O)(=O)N3CCC(C(=O)NCc4ccc(Cl)cc4)CC3)cc2NC1=O (stereo not drawn),-3%,-26,u,u,u,-46%[46.1 µM]
O=C1NC(=O)C(CSc2ccccc2)(c2ccccc2)N1 (stereo not drawn),x,-11,1%,10%[46.1 µM],-9%,-16%[46.1 µM]
CN(CCNC(=O)C1CC(=O)N(c2ccc(F)c(Cl)c2)C1)Cc1ccccc1 (stereo not drawn),-17%,-67*,-29%,-28%,x,-1%
CC1c2ccccc2N(S(=O)(=O)c2ccccc2)C1C (stereo not drawn),x,-23,u,3.5µM*,-16%,u
CC1=C(C(=O)OC2CCCCCC2)C(c2cccc(Cl)c2)CC(=O)N1 (stereo not drawn),x,u,x,u,-13%,10%[46.1 µM]
CN1C(=O)c2ccccc2Sc2ccc(NC(=O)N3CCOCC3)cc21,4%,33,-5%,u,-8%,u
COc1ccc2c(c1)CC(C(=O)NCCN1CCN(c3cccc(C)c3C)CC1)CO2 (stereo not drawn),x,-6,x,x,u,-18%[46.1 µM]
COC(=O)[C@@H]1[C@@H](CO)[C@@H]2Cn3c(cccc3=O)[C@@H]2N1C(=O)c1cnccn1,x,23,x,x,x,x
Cc1[nH]nc2c1C(c1cn[nH]c1-c1ccc(F)cc1)C(C#N)=C(N)O2 (stereo not drawn),u,11,-7%,0%[46.1 µM],22µM*,-28%

# Compound activity as filed in PubChem BioAssay.
